SKKanGAS inh = S. pyogenes SKKanGAS growth inhibitors in kanamycin, primary screen, streptokinase expression inhibitor project, SKKanGAS strain, BacTiter-Glo luminescence; 300,000 tested, 1.3% active; AID 1662, 2009; inhibition, % at 7.5 µM; 6 h;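 active = mean replicate score, as percent of positive control median, at least 50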;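 also: strain carries kanamycin resistance gene driven by streptokinase promoter and grows in 40 µg/ml kanamycin; loss of luminescence reflects streptokinase promoter inhibition or plain growth inhibition; 0% = median of DMSO wells and 100% = positive control at its reference dose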
NR3A LBD binder = binders of NR3A ligand-binding domain, primary screen, biophysical, differential scanning fluorimetry, uHTS; Glutamate receptor ionotropic, NMDA 3A (GRIN3A) ligand-binding domain; NR3A LBD differential scanning fluorimetry, Tm shift; 0% = protein alone, 100% = glycine-bound protein; Tm shift relative to glycine control, % at 25 µM; 340,000 tested, 2.5% active; AID 1259313, 2017;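 active = melting temperature shift of at least 10% of the positive control shift, at one fixed dose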
Mdm2-MdmX inh = inhibitors of human Mdm2-MdmX association, primary screen, cell-based, luminescence, split luciferase, SaOS-2, uHTS; Protein Mdm4 (Homo sapiens) + E3 ubiquitin-protein ligase Mdm2 (Homo sapiens), …; SaOS-2 split-luciferase Mdm2/MdmX complementation; inhibition, % at 8 µM; 330,000 tested, 3% active; AID 485346, 2010;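 active = inhibition of at least 50% at 8 µM in the primary screen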
CSC inhib = cancer stem cell viability inhibitors, primary screen, luminescence; cancer stem cell-like cells viability; inhibition, % at 7.5 µM; 300,000 tested, 1.1% active; AID 2717, 2010; in the data active = inhibition above about 75%; tested in HMLE shEcad cells
MPTP block = mitochondrial permeability transition pore inhibitors, primary screen, biochemical, isolated mouse mitochondria, absorbance; inhibition, % at 10 µM; 360,000 tested, 1.4% active; Ca2+ swelling absorbance, 30 min;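 active = inhibition of 50% or more, scaled per plate between neutral and stimulator controls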;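 also: 0% = DMSO wells given calcium and 100% = 1 mM EGTA wells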
Beta apoptosis = inhibitors of cytokine-induced beta cell apoptosis, primary screen, luminescence; AID 435005, 2010; protection from apoptosis, % (test concentration not listed); INS-1E cytokine-induced death, ATP luminescence, 48 h; percent of positive-control rescue, neutral wells zero; 300,000 tested, 0.8% active;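 active = Every replicate reaches about 75%, or at least half do and their mean reaches it too, limit read from the data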;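 also: 0% = cytokine-treated negative control wells and 100% = positive control rescue; higher means more ATP so stronger rescue from cytokine killing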
Mdm2-MdmX conf = Mdm2-MdmX complex disruptors, retested hits, confirmation, luminescence, single concentration; shares compounds with Mdm2-MdmX inh; Mdm2-MdmX binding, luminescent assay; inhibition, % at 8 µM; 10,000 tested, 55% active; in the data active = inhibition above about 40%
Full FLuc ctr = full-length luciferase signal inhibition, confirmation, counter-screen for Mdm2/MdmX interaction inhibitor project, cell-based, single concentration, SaOS-2; shares compounds with Mdm2-MdmX inh; SaOS-2 full-length luciferase counterscreen, luminescence; inhibition, % at 8 µM; 6,200 tested, 77% active; AID 504607, 2011;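 active = mean inhibition at 8 µM reaching about 37%, which flags the compound as non-specific, limit read from the data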;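 also: p53-null SaOS-2 cells with luciferase driven by a doxycycline-inducible promoter; compound on cells about two nights before reading with doxycycline added after day one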
An asterisk follows results filed as active; ? = inconclusive; nt = no result shown. Most compounds without a hit are left out; they make up all but 6.9% or so of the library.

SMILES	SKKanGAS inh	NR3A LBD binder	Mdm2-MdmX inh	CSC inhib	MPTP block	Beta apoptosis	Mdm2-MdmX conf	Full FLuc ctr
CCCn1c(N)c(N2CCCCC2)c(=O)n(CC(=O)Nc2ccccc2C(F)(F)F)c1=O	nt	0	9	-18	0	0	nt	nt
Cc1cc(C(=O)COC(=O)c2ccccc2O)c(C)n1CC1CCCO1 (stereo not given)	nt	0	94*	nt	0	12	97*	36
O=C1CC(c2ccccc2)=NN1c1ccccc1	nt	-5	nt	nt	7	nt	nt	nt
CCN1CCN(c2cc(C)c3cc(NC(=S)N4CCN(c5ccc(F)cc5)CC4)ccc3n2)CC1	-5	-2	96*	?	-1	8	45*	52*
COc1ccc(NC(=O)Cc2nnc(SCC(=O)Nc3nccs3)n2C)cc1	1	1	7	-10	-1	-7	nt	nt
COc1ccc(NC(=O)Nc2nnc([C@H]3C[C@H](O)[C@@H](CO)O3)s2)cc1	nt	nt	nt	nt	-2	nt	nt	nt
COc1ccc(C(=O)N/N=C/c2ccccn2)cc1OC	-1	0	13	17	0	0	nt	nt
N#Cc1ccsc1NC(=O)C1=COCCO1	nt	-1	7	-12	2	-4	nt	nt
O=C1C=CN2CCOCC2C1 (stereo not given)	nt	-1	7	nt	-1	-6	nt	nt
O=C(N/N=C/c1ccccn1)c1cc(-c2ccc(Br)cc2)nc2ccccc12	107*	2	84*	66	2	19	40	46*
CCCCNC(=O)C(C1CCCCC1)N(CCN(C)C)C(=O)CCCN1C(=O)NC(c2ccc(-c3ccccc3)cc2)C(C(=O)OCc2ccccc2)=C1C (stereo not given)	nt	nt	97*	nt	nt	nt	57*	1
N=c1c(C(=O)NC2CCCCC2)cc2c(=O)n3ccccc3nc2n1Cc1ccco1	5	1	56*	nt	0	-1	44*	33
CCOc1ccc(-c2nnc(N3CCCCC3)c3ccccc23)cc1	1	-1	62*	23	8	10	-2	nt
Cc1nc(N2CCN(c3ccccn3)CC2)c2c(C)c(C(=O)Nc3c(C)cc(Br)cc3C)sc2n1	-12	1	59*	0	0	4	30	nt
Clc1ccccc1-c1nnc2sc(-c3ccc4c(c3)OCO4)nn12	20	-3	65*	54	-2	3	40	83*
Cc1cc(C)c2c3c(sc2n1)C(c1cccc(F)c1)C(C#N)=C(N)O3 (stereo not given)	10	-3	79*	28	3	24	27	nt
O=C1c2ccccc2-c2onc3ccc(Oc4ccccc4)c1c23	17	-1	96*	nt	2	nt	63*	51*
O=C(OC(C(=O)Nc1ccc(Cl)cc1C(F)(F)F)c1ccccc1)C1=COCCO1 (stereo not given)	4	-2	4	-5	3	-7	nt	nt
Cc1c(O)ccc(/C=N/Nc2nc(-c3cccnc3)nc3ccccc23)c1O	0	29*	66*	48	10	24	59*	70*
Cc1cccc([C@@H]2[C@@H]3C(=O)N(Cc4ccccc4)C(=O)[C@@H]3[C@]3(C)C(=O)N(c4ccc(C(F)(F)F)cc4)C(=O)N23)c1	4	13*	84*	8	3	9	74*	33
O=C1OCCN1C(=O)[C@H]1[C@H](c2ccc([N+](=O)[O-])cc2)C(c2cccc(Cl)c2)=NN1c1ccc(Br)cc1	nt	7	36	nt	1	nt	nt	nt
COc1cc(SC#N)ccc1N=Cc1c(C)[nH]n(-c2ccc(Cl)cc2)c1=O	-1	-3	23	-1	4	70	nt	nt
Cc1ccc(NCc2ccc(O)c3ncccc23)cc1	12	-4	76*	18	3	2	71*	66*
O=C(Nc1nc(-c2ccccc2)c(-c2ccccc2)s1)c1ccc(S(=O)(=O)N2CCCC2)cc1	10	2	59*	-4	4	6	-3	nt
O=C(COC(=O)c1cc(S(=O)(=O)N2CCCCC2)ccc1N1CCOCC1)c1ccccc1	-1	1	-9	-5	0	-7	nt	nt
SMILES	SKKanGAS inh	NR3A LBD binder	Mdm2-MdmX inh	CSC inhib	MPTP block	Beta apoptosis	Mdm2-MdmX conf	Full FLuc ctr
CCOc1ccccc1NC(=O)CCCc1nc2ccccc2c(=O)[nH]1	3	-2	65*	17	-1	7	49*	56*
CC(C)(C)C(=O)N/C(N)=N/c1nc2ccccc2o1	-12	-1	-136	5	2	4	nt	nt
Cc1cccc(/C=C2/Sc3ccc(C(=O)NCCN4CCCC4)cc3NC2=O)c1	2	-7	72*	6	0	-3	13	nt
Cc1n[nH]c(C)c1CCCCOc1ccc([N+](=O)[O-])cc1	26	1	7	4	2	-2	nt	nt
[O-][n+]1cccc2c(Br)cc(Br)c(O)c21	76*	-2	51*	8	2	7	25	nt
CSc1ccc(CNC(=O)C2CCC(=O)N(Cc3cccc(F)c3)C2)cc1 (stereo not given)	3	4	16	-10	-2	-5	nt	nt
COc1ccccc1-c1sc2ccccc2c1-c1cnc(N2CCOCC2)nc1	nt	nt	nt	nt	2	nt	nt	nt
CCN1C(=O)c2cccc3c(NC(=O)c4ccc(S(=O)(=O)N5CCOCC5)cc4)ccc1c23	3	-3	51*	-1	-1	-2	49*	94*
Cc1ccc(C)c2c1cc(C)c1nnc(SCC(=O)N3CCCc4ccccc43)n12	-6	0	29	-10	0	nt	nt	nt
COc1cc2c(cc1NC(=O)CN(C)Cc1ccc(OC)c(OC)c1)oc1ccccc12	14	-3	51*	nt	1	11	59*	58*
